The values that follow come from ChEMBL document CHEMBL1961873, “Compounds: GSK PKIS; Assays: Nanosyn kinase panel” (2012).

Experiment [1] has as its target Casein kinase I isoform gamma-2 (Homo sapiens) (UniProt P78368). As to conditions: at 1 µM.
Experiment [2] has as its target Casein kinase I isoform gamma-3 (Homo sapiens) (UniProt Q9Y6M4). As to conditions: at 0.1 µM.
Experiment [3] shares this target. The following applies: at 1 µM.
For experiment [4], the target named is Cyclin-dependent kinase 1 (Homo sapiens) (UniProt P06493). The following applies: at 0.1 µM.
Chain of Cyclin-dependent kinase 1 (Homo sapiens) (P06493 whole entry, looked up): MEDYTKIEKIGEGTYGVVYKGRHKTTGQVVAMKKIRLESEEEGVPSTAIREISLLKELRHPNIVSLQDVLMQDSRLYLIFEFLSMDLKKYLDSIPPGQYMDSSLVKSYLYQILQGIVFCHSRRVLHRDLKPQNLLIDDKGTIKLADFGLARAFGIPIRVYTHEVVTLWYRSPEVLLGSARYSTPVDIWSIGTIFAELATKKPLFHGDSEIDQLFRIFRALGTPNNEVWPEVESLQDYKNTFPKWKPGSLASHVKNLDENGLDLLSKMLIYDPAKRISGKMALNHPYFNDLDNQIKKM
The target is the same in experiment [5]. The following applies: at 1 µM.
For experiment [6], the target named is Cyclin-dependent kinase 2 (Homo sapiens) (UniProt P24941). As to conditions: at 0.1 µM.
Experiment [7] has the same target. As to conditions: at 1 µM.
The target is the same in experiment [8]. As to conditions: at 0.1 µM. The source holds these as a separate data set.
Experiment [9] shares this target. As to conditions: at 1 µM. This is another data set of the same source.
Experiment [10] deals with CDK3/Cyclin E (Homo sapiens) (UniProt P24864+Q00526). As to conditions: at 0.1 µM.
Chain of CDK3/Cyclin E (Homo sapiens) (P24864 whole entry, looked up): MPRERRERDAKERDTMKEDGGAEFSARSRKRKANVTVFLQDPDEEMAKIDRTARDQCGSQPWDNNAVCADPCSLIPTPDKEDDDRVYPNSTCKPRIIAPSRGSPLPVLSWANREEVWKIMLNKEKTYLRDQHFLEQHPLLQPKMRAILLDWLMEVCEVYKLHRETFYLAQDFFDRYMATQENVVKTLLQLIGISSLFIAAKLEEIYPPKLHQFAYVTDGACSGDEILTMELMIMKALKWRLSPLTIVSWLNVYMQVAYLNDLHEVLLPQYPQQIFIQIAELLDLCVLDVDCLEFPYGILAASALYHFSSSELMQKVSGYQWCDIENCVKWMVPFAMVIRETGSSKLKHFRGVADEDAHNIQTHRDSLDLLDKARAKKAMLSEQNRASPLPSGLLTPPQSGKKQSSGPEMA
Chain of CDK3/Cyclin E (Homo sapiens) (Q00526 whole entry, looked up): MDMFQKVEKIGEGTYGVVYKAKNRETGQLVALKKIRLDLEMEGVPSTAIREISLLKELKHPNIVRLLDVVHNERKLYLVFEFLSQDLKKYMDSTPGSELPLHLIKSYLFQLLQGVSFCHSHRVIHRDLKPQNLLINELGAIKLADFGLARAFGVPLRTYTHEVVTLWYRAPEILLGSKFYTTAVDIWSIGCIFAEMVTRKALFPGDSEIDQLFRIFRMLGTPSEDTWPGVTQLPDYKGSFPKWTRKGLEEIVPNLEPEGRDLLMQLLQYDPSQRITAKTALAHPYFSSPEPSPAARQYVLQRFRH

Each structure is given as a SMILES string. Where “and” joins values, the source holds several entries; their conditions need not be identical. Equal entries are not always repeated.

Chain of Casein kinase I isoform gamma-3 (Homo sapiens) (Q9Y6M4 whole entry, looked up, canonical isoform): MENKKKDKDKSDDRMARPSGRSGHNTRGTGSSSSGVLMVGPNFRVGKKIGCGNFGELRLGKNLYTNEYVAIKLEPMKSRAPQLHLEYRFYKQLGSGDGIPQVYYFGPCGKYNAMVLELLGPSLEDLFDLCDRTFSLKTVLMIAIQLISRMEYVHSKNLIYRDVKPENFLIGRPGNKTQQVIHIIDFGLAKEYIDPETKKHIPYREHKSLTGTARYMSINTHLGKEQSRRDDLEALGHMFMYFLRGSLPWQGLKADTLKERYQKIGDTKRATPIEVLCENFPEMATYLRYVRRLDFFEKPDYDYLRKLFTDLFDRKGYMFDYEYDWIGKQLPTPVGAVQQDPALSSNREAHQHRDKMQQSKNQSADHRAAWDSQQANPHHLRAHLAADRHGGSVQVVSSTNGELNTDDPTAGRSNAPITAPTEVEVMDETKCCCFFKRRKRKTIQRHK
Chain of Casein kinase I isoform gamma-2 (Homo sapiens) (P78368 whole entry, looked up, canonical isoform): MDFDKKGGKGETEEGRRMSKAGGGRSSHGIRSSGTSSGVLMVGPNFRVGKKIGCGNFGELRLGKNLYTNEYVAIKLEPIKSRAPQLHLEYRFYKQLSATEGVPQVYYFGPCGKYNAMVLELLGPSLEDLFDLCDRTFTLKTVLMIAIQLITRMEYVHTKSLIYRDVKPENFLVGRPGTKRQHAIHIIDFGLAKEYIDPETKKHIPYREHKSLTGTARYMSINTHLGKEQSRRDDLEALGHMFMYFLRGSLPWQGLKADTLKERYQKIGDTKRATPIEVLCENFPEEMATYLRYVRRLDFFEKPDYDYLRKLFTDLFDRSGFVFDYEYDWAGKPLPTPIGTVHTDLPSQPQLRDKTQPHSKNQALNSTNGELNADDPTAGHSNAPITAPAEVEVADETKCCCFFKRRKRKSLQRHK

For orientation: inhibition means the drop in the measured response relative to a control, in per cent. On to `N#Cc1ccc2c(-c3ccnc(NC4CC4)n3)c(-c3ccc(F)cc3)nn2c1`, for which the inhibition in [1] is 3.98%; in experiment [2], 2.06%; in experiment [3] it was 5.03%; in [4], 0.15%; in experiment [5], -0.22%; in [6], 1.26%. The inhibition in [7] is 0.36%; in [8], 1%; in experiment [9] it was 0.3%; in [10] it was -0.85%.
For the compound `CN1CCN(Cc2ccc(-c3cc4ncnc(Nc5ccc(OCc6cccc(F)c6)c(Cl)c5)c4s3)o2)CC1`, the inhibition in [1] was 4.06% and 5.69%; in [2], 2.07% and 2.73%; in experiment [3] it was 3.72% and 4.9%; in [4], 1.26% and -0.15%; in experiment [5], 3.35%; in experiment [6] it was 2.79% and 0.8%. Also, the inhibition is 5.88% and 5.34% in experiment [7]; 3.41% and 3.54% in experiment [8]; 4.99% and 6.73% in [9]; -1.62% and 3.97% in experiment [10].
On to `NS(=O)(=O)c1ccc(N/N=C2\C(=O)Nc3ccc(C(=O)NCc4ccncc4)cc32)cc1`, for which the inhibition worked out at 4.22% in experiment [1]; 1.86% in [2]; 5.91% in [3]; 31.4% in experiment [4]; 71.3% in experiment [5]; 84.9% in experiment [6]. Further, the inhibition in experiment [7] is 110%; in [8], 78%; in [9] it was 86.2%; in experiment [10] it was 53.2%.
As to `Nc1ncnc2occ(-c3ccc(NC(=O)Nc4cc(C(F)(F)F)ccc4F)cc3)c12`, the inhibition was 4.53% and -0.27% in experiment [1]; 0.69% and 0.19% in [2]; 6.26% and 0.91% in [3]; 2.66% and 1.33% in [4]; 11.4% and 4.55% in [5]; 2.5% and 0.72% in experiment [6]. Besides, the inhibition was 13.5% and 5.32% in experiment [7]; 2.09% and 0.45% in [8]; 15.5% and 5.95% in experiment [9]; 1.13% and 2.46% in experiment [10].
For `O=C(O[C@H]1CN[C@H](C#Cc2cc3ncnc(Nc4ccc5c(cnn5Cc5ccccc5)c4)c3s2)C1)N1CCOCC1`, the inhibition in [1] was 0.77%; in [2], -1.09%; in experiment [3] it was 1.79%; in experiment [4], 2.44%; in experiment [5] it was 4.08%; in [6] it was 0.92%. For the same compound, the inhibition in [7] is -1.09%; in experiment [8] it was 3.48%; in [9], 2.34%; in experiment [10], -0.1%.
`CN1CCC(C(=O)Nc2n[nH]c3nc(-c4ccc(O)cc4)c(Br)cc23)CC1`: the inhibition in experiment [1] is 2.84% and 1.66%; in experiment [2], -0.75% and 1.55%; in experiment [3], 3.27% and 0.25%; in experiment [4], 7.05% and 10.3%; in [5], 43.7% and 42.6%; in experiment [6] it was 16.2% and 18.6%. Moreover, the inhibition in experiment [7] was 63.1% and 63.2%; in experiment [8], 9.58% and 5.38%; in experiment [9] it was 38.8% and 32.5%; in experiment [10], 12.5% and 12.3%.
On to `CC(C)c1ccc(-c2cc(-c3c[nH]nc3-c3ccccn3)ccn2)cc1`, for which the inhibition was 1.17% in [1]; -0.24% in experiment [2]; 3.43% in experiment [3]; -0.07% in experiment [4]; 2.01% in experiment [5]; 1.87% in experiment [6]. The inhibition is -0.02% in experiment [7], 1.12% in experiment [8], 1.4% in [9] and -1.25% in [10].
On to `O=C(O[C@H]1CN[C@H](C#Cc2cc3ncnc(Nc4ccc5c(ccn5Cc5cc(F)ccc5F)c4)c3s2)C1)N1CCOCC1`, for which the inhibition in experiment [1] was 5.86%; in experiment [2], 2.96%; in experiment [3], 4.98%; in [4] it was -0.04%; in experiment [5], 1.97%; in experiment [6] it was 1.56%. Moreover, the inhibition in [7] is 4.93%; in [8] it was 3.67%; in experiment [9], 2.07%; in experiment [10] it was 4.08%.
Turning to `Fc1ccc(Nc2nccc(-c3c(-c4ccc(C(F)(F)F)cc4)nn4ncccc34)n2)cc1F`, the inhibition in experiment [1] was 4.13%; in experiment [2] it was 3.32%; in experiment [3], 3.74%; in [4], -0.65%; in experiment [5] it was 0.76%; in experiment [6], 1.15%. Moreover, the inhibition is -0.44% in [7], 3.94% in experiment [8], 3.93% in [9] and 0.39% in [10].
Consider `COc1cc2c(cc1Nc1nc(Nc3cccc(F)c3C(N)=O)c3cc[nH]c3n1)N(C(=O)CN1CCN(C(C)C)CC1)CC2`, for which the inhibition in [1] is 5.31%; in experiment [2], 3.51%; in [3], 7.32%; in experiment [4], 2.14%; in [5] it was 0.55%; in [6], 3.46%. Moreover, the inhibition was 1.57% in experiment [7], 0.67% in experiment [8], 0.45% in experiment [9] and -1.81% in experiment [10].
Consider `CC1=C(C(=O)Nc2ccc3[nH]nc(C)c3c2)C(c2ccc(C(F)(F)F)cc2)CC(=O)N1` (stereo not given), for which the inhibition was 3.14% in experiment [1]; 2.16% in experiment [2]; 2.2% in experiment [3]; 1.96% in experiment [4]; 6.87% in [5]; 2.54% in experiment [6]. For the same compound, the inhibition in experiment [7] stood at 6.05%; in [8], 2.66%; in experiment [9] it was 6.67%; in experiment [10], 0.4%.
Consider `COc1c(C(N)=O)cc(-c2ccc(Cl)cc2)cc1-c1ccc(S(N)(=O)=O)cc1`, for which the inhibition in experiment [1] was 5.53%; in [2], 3.12%; in experiment [3], 5.9%; in experiment [4] it was 2.31%; in [5], -0.03%; in experiment [6] it was 3.12%. Besides, the inhibition in [7] was 3.62%; in experiment [8] it was 2.17%; in experiment [9], 3.13%; in experiment [10] it was -4.73%.
With `Cc1ccc(-c2cc3c(NC(=O)C4CC4)ncnc3o2)cc1`, the inhibition in experiment [1] came out at 5.03%; in [2], 2.01%; in experiment [3], 3.1%; in experiment [4], 0.77%; in [5] it was 3.16%; in experiment [6], 1.63%. Also, the inhibition came to 0.2% in experiment [7], 4.69% in experiment [8], 6.42% in experiment [9] and 1.4% in experiment [10].
Take `CNC(=O)c1ncccc1Nc1nc(Nc2cc3c(cc2OC)CCCN3C(=O)CN(C)C)nc2[nH]ccc12`: the inhibition was found to be 5.64% in [1]; 2.52% in [2]; 6.23% in experiment [3]; 1.79% in experiment [4]; 5.38% in experiment [5]; 2.38% in experiment [6]. The inhibition in experiment [7] stood at 9.91%; in [8], 7.73%; in [9], 9.82%; in experiment [10], 3.92%.
`CS(=O)(=O)Nc1ccc(-c2ccc3c(NC(=O)C4CC4)n[nH]c3c2)cc1`: the inhibition was 4.11% in [1]; 4.47% in [2]; 2.66% in [3]; 0.29% in experiment [4]; 3.65% in [5]; 2.2% in experiment [6]. The inhibition came out at 6.28% in experiment [7], 2.71% in [8], 5.01% in [9] and 0.71% in experiment [10].
